From PubChem
KCNQ2 pot: potentiators of rat KCNQ2 potassium channel. O88943. CHO-K1 KCNQ2, FluxOR thallium flux fluorescence; active compounds read high. B-score at 10 µM. 310,000 tested, 0.54% active;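 active means fluorescence ratio B-score at least 3 SD of library B-scores, with initial fluorescence B-score within 3 of them, cut at about 5.3 in these data; same plate scores as AID 2156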;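 further: B-score of peak minus minimum over baseline fluorescence ratio after K+ and Tl+ stimulus; positive B-score means potentiation of KCNQ2 with more thallium influx and brighter signal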
Target sequence (O88943 whole entry, looked up): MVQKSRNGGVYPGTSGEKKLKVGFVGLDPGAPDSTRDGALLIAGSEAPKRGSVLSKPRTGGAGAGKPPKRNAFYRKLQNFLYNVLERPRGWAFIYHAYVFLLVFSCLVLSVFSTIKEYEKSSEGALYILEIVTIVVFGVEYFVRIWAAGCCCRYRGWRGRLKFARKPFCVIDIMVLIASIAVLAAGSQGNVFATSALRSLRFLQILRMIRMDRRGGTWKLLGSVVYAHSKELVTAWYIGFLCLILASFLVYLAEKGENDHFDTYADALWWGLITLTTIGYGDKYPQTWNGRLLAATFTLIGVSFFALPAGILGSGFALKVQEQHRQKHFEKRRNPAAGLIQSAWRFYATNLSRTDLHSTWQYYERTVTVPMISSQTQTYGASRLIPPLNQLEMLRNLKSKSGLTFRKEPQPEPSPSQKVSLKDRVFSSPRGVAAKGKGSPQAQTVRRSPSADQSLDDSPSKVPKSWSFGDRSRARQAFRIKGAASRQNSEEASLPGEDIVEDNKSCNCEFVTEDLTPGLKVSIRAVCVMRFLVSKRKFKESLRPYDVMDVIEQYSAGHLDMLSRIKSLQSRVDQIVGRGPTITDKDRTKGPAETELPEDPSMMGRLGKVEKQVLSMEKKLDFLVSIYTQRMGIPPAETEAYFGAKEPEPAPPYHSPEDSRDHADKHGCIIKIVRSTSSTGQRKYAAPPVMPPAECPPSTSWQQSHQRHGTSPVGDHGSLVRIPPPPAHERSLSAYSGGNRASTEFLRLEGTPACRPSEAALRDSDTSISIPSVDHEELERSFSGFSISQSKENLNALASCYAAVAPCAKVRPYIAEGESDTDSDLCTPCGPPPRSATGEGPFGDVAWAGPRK
KCNQ2 block: KCNQ2 (rat) channel inhibition. O88943. 310,000 tested, 1.1% active. AID 2156. CHO-K1 KCNQ2, FluxOR thallium flux, 20 min; active compounds read low. B-score at 10 µM;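 active means fluorescence ratio B-score at most minus 3 library SDs, with starting brightness B-score within 2 library SDs, cut at about -5.5 in these data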
* hit, by the source's call; i = inactive; nt = no result shown. A selection: hits, their analogues and other compounds. The true share with any hit is near 1.6%.

SMILES	KCNQ2 pot	KCNQ2 block
CC1Cc2ccccc2N1C(=O)CCS(=O)(=O)c1ccc2c(c1)NC(=O)CS2 (stereo unspecified)	1.47	i
Cc1ccc(NC(=O)Nc2ccc3c(c2)C(=O)OC3)cc1Cl	0.01	i
CCCNC(=O)c1ccc(N2CCC3(CC2)CC(c2cccc(Br)c2)=NO3)c(NC(=O)c2cccc(C)c2)c1	nt	i
CC(=O)Nc1cc2nc(C)n(Cc3ccccc3)c2nc1C	nt	i
CCc1cccc(C)c1NC(=O)COC(=O)C1CCN(S(=O)(=O)c2ccccc2)CC1	1.87	i
COCCNC(=O)/C(C#N)=C/c1cccs1	nt	i
COc1ccc(CCN(C)C(=O)Cc2ccc(-c3ccccc3)cc2)cc1OC	nt	i
CCCn1c(NCc2ccccn2)nc2ccccc21	1.87	i
CCOC(=O)Cn1c(S(=O)(=O)Cc2ccccc2)nc2ccccc21	0.3	i
O=C(CN(C(=O)c1csnn1)c1ccccc1C(F)(F)F)NC1CCCCC1	nt	i
O=C(Nc1ccc(N2CCOCC2)cc1)c1cc(-c2ccncc2)nc2ccccc12	nt	i
Cn1c(=O)c(/C=C/c2ccccc2)nc2ccccc21	nt	i
COCCn1nnnc1CN1CCSCC1	nt	i
CCOC(=O)CCSc1nc(C)cc(C(F)(F)F)c1C#N	-5.74	-5.74*
c1ccc(CN2CCN(c3ncnc4c3[nH]c3ccccc34)CC2)cc1	-8.09	-8.09*
O=C(c1cc(Cl)nc2ccccc12)N1CCc2ccccc2C1	nt	i
CC1CCN(c2ccc3nnc(CCC(=O)N4CCN(c5ccc(F)cc5)CC4)n3n2)CC1	0.9	i
S=C(NCc1ccco1)NC1CCCc2ccccc21 (stereo unspecified)	nt	i
O=C(Nc1ncccn1)c1cc([N+](=O)[O-])cc([N+](=O)[O-])c1	0.84	i
O=C(Cc1cccs1)N1CCN(c2ccc([N+](=O)[O-])cc2)CC1	-5.55	-5.55*
CCN(C(=O)COC(=O)c1cc(S(=O)(=O)N(C)C)ccc1Cl)C1CCS(=O)(=O)C1 (stereo unspecified)	0.68	i
O=C(COC(=O)CC(c1ccccc1)c1ccccc1)Nc1ccc(F)c(F)c1	-8.08	-8.08*
CC1=NN(C(=O)c2cc(C)nn2C)C(O)(C(F)(F)F)C1 (stereo unspecified)	5.96*	i
CC(=O)c1cccc(OCc2cc(C(=O)NC3CCN(Cc4ccccc4)CC3)no2)c1	6.32*	i
CCOc1ccc(N(Cc2cc3cc(C)ccc3[nH]c2=O)S(=O)(=O)c2ccccc2)cc1	nt	i
SMILES	KCNQ2 pot	KCNQ2 block
COc1ccc(C(C#N)=C2C=CC(=NO)C=C2)cc1	-5.73	-5.73*
Cc1cc2ccccn2c1C(=O)c1ccncc1	1.33	i
CCS(=O)(=O)N1CCC(C(=O)Nc2cc(C)ccc2O)CC1	1.05	i
COCCn1nnnc1C(c1cc2cc(OC)ccc2[nH]c1=O)N1CCC(Cc2ccccc2)CC1 (stereo unspecified)	0.73	i
Cc1ccc(S(=O)(=O)N2CCC(NC(=O)OC(C)C)CC2)cc1	0.34	i
COc1ccsc1NC(=O)OCc1ccc(Cl)cc1	nt	i
COc1ccccc1NC(=O)CC1CCCC1	0.84	i
CC(C)c1ccc2nc(SCC(=O)NCC3CCCO3)c(C#N)cc2c1 (stereo unspecified)	0.77	i
Cc1ccc(N(CC(=O)Nc2ccccc2-c2ccccc2)S(=O)(=O)c2ccccc2)cc1	-6.21	-6.21*
Clc1ccc(C2=C3CCCCn4c(-c5ccccc5)c[n+](c43)C2)cc1	-6.41	-6.41*
COCCNC(=O)c1ccc(CN2CCOCC2)cc1	0.02	i
O=C(Nc1ccccc1N1CCOCC1)c1cc2c(s1)CCCCC2	nt	i
N#Cc1cc[n+](CC(=O)c2ccc(NC(=O)c3ccccc3)cc2)cc1	0.83	i
COC(=O)c1ccc(C(=O)OC)c(N)c1	-5.66	-5.66*
CC(NS(=O)(=O)c1ccc2c(c1)c(=O)n(C)c(=O)n2C)C(=O)NC1CCCCC1 (stereo unspecified)	0.83	i
Cc1cccc(N(Cc2ccccc2)C(=O)CSC(C)C(=O)Nc2cc(C)on2)c1 (stereo unspecified)	nt	i
Cc1cc(SCc2ccc(Cl)c(Cl)c2)nc(=O)[nH]1	nt	i
COc1cc(C(C)=O)ccc1OCC(=O)N(CCC1=CCCCC1)c1c(N)n(Cc2ccccc2)c(=O)[nH]c1=O	1.44	i
Cc1ccc(-n2c(SCc3cn4ccsc4n3)nc3ccccc3c2=O)cc1	-5.63	-5.63*
Cc1ccc2nc(-c3cccc(Br)c3)cc(C(=O)NC3=NCCS3)c2c1	-7.28	-7.28*
COc1cc(OC)cc(C(=O)NCC(=O)Nc2ccc(OC)c(Cl)c2)c1	0.99	i
COc1ccc(NC(=O)N(C2CCCCC2)C(C)c2cccnc2)c(OC)c1 (stereo unspecified)	nt	i
CCOC(=O)Cc1nnc(NC(=O)CSc2nnc3c4ccccc4n(C)c3n2)s1	1.07	i
O=C(c1ccccc1)c1sc(N2CCCCCC2)nc1-c1ccccc1	-6.17	-6.17*
O=C(NCc1ccccc1OC(F)(F)F)C1CCC(=O)N(Cc2cccc(F)c2)C1 (stereo unspecified)	nt	i
SMILES	KCNQ2 pot	KCNQ2 block
N#Cc1c(/N=C/c2cccs2)sc2c1CCCCC2	-6.13	-6.13*
CC(OC(=O)c1nsc(Cl)c1Cl)C(=O)NC(C)(C)C (stereo unspecified)	nt	i
O=c1c2ccccc2[nH]c(=S)n1CCCN1CCC(Cc2ccccc2)CC1	2.21	i
CCN(CC(=O)Nc1ccccc1OC)C(=O)CCOc1ccc(C(C)(C)C)cc1	-6.29	-6.29*
COc1cccc(CNC(=O)Nc2cccs2)c1	5.67*	i
Cc1cc(NC(=O)CS(=O)(=O)c2cn(Cc3cccc(F)c3)c3ccccc23)no1	-5.69	-5.69*
CCN(C(=O)COC(=O)c1cc(-c2cccc3ccccc23)nc2ccccc12)C1CCS(=O)(=O)C1 (stereo unspecified)	1.24	i
O=c1c2cc(Cl)ccc2[nH]c(=S)n1Cc1cccs1	5.3*	i
NC(=O)C1CCCN(S(=O)(=O)c2ccc3ccccc3c2)C1 (stereo unspecified)	0.01	i
COc1ccc(CN(C(=O)c2ccco2)c2ccccc2)cc1	0.07	i
CC(=O)c1cnc2c(-c3ccc(Cl)cc3)c(C)nn2c1C	-5.75	-5.75*
N#Cc1nc(Cc2ccccc2)oc1N1CCC(Cc2ccccc2)CC1	nt	i
O=C(Nc1ccccc1)c1ccc2nc(-c3ccco3)c(-c3ccco3)nc2c1	-6.49	-6.49*
Cn1c(=O)c(/C=C/c2ccc(F)cc2)nc2ccccc21	-5.88	-5.88*
COc1cc(OC)c(OC)cc1CN(C)C(c1ccccc1)c1nnnn1-c1ccccc1C (stereo unspecified)	nt	i
